Laboratory results: PubChem BioAssay AID485297 (National Center for Advancing Translational Sciences (NCATS), 2010)
About 9,100 (2.8%) of roughly 320,000 compounds were called active. Roughly 3% stayed inconclusive and do not appear here. Calls come from the whole dose curve; as a rule, active = well fitted activation curve with a large enough effect; inconclusive = small, poorly fitted or top-dose-only effect; inactive = no such curve, though single readings can be large or run the other way. Many of the other results were omitted from the sample, so actives are more common in it than they were.

Test: qHTS Assay for Rab9 Promoter Activators; note: nearly all actives have a fitted effect of over 60% in size; for activation, negative = inhibition: % of control where 0% means no effect
Details: Huh7 Rab9 promoter-luciferase reporter, luminescence, 24 h; series mostly up to 9.22 µM
Method in brief: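 Huh7 cells stably carrying Rab9 promoter–luciferase reporter, plated 1500 cells/well, compound added after 2 h and incubated 24 h at 37 °C; luciferase luminescence then read after 10 min with detection reagent.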
Potency is the fitted concentration of half-maximal effect.

Potency, inactive:
Nc1cc(N)nc(SCC(=O)Nc2cccc(S(=O)(=O)N3CCCCC3)c2)n1, O=C(CN(c1cc(C(F)(F)F)ccc1Cl)S(=O)(=O)c1ccccc1)NCc1cccnc1, CCOC(=O)c1cc(-c2ccccc2C)n(Cc2cc(C)no2)n1, O=C(Nc1ccccc1)c1ccc(NC(=O)c2cccs2)cc1, CC(=O)/C(C)=N/O, O=C(O)Cc1sc(-c2ccccc2)nc1-c1cccs1, CC1CCN(S(=O)(=O)c2ccc3c(c2)n(C)c(=O)n3C)CC1, CC(C)(C)c1ccc(S(=O)(=O)N2CCN(C(=O)c3ccc4c(c3)C(=O)N(Cc3ccncc3)C4=O)CC2)cc1, COc1cc(C(=O)Nc2ncccc2C)ccc1OCC(=O)N1CCOCC1, CCOC(=O)c1sc(NC(=O)COc2ncnc3ccccc23)c(C(=O)OCC)c1C, CC(C)(C)OC(=O)N/N=C/c1ccc(C(=O)O)cc1, COc1ccc(/C=N/OCC(=O)N(Cc2ccccc2)c2ccccc2C(=O)O)cc1, Cc1ccccc1N1CCN(C2CCCN(C(=O)c3cn4c(C)cccc4n3)C2)CC1 (centres undefined), CCN(CC)CCN1C(=O)C(=O)/C(=C(/O)c2ccccc2)C1c1ccccc1F (centres undefined), CCOC(=O)c1sc(NC(=O)c2cc(S(=O)(=O)N3CCOCC3)ccc2C)nc1C, Cc1ccnc(NC(=O)CCCOc2ccccc2)c1, Cc1c([N+](=O)[O-])c(N)nn1C, CCN(CC)C(=O)c1nc[nH]c1C(=O)N(C)Cc1ccccc1, CCc1nnc(NC(=O)c2cc(S(=O)(=O)N3CCCCC3)ccc2C)s1, NC(=O)c1ccsc1NC(=O)c1ccco1, CCCN(CCC)c1ccc(C(O)c2nnc(-c3ccccc3)o2)cc1 (centres undefined), Cn1c(SCC(=O)Nc2nccs2)nnc1-c1cccnc1, COc1ccc(C[C@H](C(=O)O)N2C(=O)c3ccc(C(=O)O)cc3C2=O)cc1, C/C(CC(=O)Nc1ccc(N(C)C)cc1)=N\NC(=O)c1ccccc1F, CCCC(=O)n1nc(-c2ccccc2)nc1N, O=C(Nc1nnc(-c2ccco2)o1)c1ccc(S(=O)(=O)N2CCOCC2)cc1, O=c1[nH]c2cccnc2n(CCNc2ncc(C(F)(F)F)cc2Cl)c1=O, CC1CCCCN1S(=O)(=O)c1ccc(C(=O)Nc2nnc(-c3cccs3)o2)cc1 (centres undefined), COc1ccccc1N1CC(C(=O)NCCN2C(=O)S/C(=C\c3cccnc3)C2=O)CC1=O (centres undefined), Cc1cc(NC(=O)c2ccco2)c(=O)n(Cc2c(F)cccc2Cl)c1, CC(=NCC1CCCO1)c1c(O)[nH]c(=O)[nH]c1=O (centres undefined), O=C(Nc1ccc(C(=O)N2CCCCC2)cc1)c1cccc([N+](=O)[O-])c1, C=CCNC(=O)c1ccc(C)c(Br)c1, OC(COc1ccc(F)cc1Cl)CN1CCc2ccccc2C1 (centres undefined), c1ccc2cc(CCCc3cc4ccccc4cn3)ncc2c1, Cn1c(NC(=O)c2ccc3c(c2)OCO3)cc(=O)n(C)c1=O, O=C(NCc1ccccc1CN1CCCC1)C1CCN(S(=O)(=O)c2ccc(Cl)cc2)CC1, CC1CC(=O)Nc2ccccc2N1C(=O)COc1ccc2cc(Br)ccc2c1 (centres undefined), CC(C)CNC(=O)C(=O)NCc1ccccc1, Cc1ccccc1CSCC(=O)NC(=O)NC(C)(C)C, Cc1cccc(NC(=O)c2cccnc2Cl)n1, CC(C)c1ccc(N2CCN(C(=O)c3ccccc3NC(=O)/C=C(\C(=O)O)c3ccccc3)CC2)cc1, COc1cc(NC(=O)c2ccc3c(c2)OCO3)ccc1NC(=O)c1cccs1, Cc1cccc(NC(=O)c2ccccc2NC(=O)C(C)(C)C)n1, COc1ccc(NC(=O)CSc2nc3ccccc3c(=O)n2C)cc1, CCN(CC(=O)NCCc1ccccc1)S(=O)(=O)c1ccc(C)cc1, CCn1c(SCC(=O)NCC2CCCO2)nc2ccccc21 (centres undefined), C/C(=N\NC(=O)Cc1ccc(Cl)cc1)c1ccccn1, CC(C)C(=O)Nc1c(O)c2ccccc2[nH]c1=O, CCOc1ccc(NC(=O)COC(=O)C2CCC(=O)N2)c([N+](=O)[O-])c1 (centres undefined), COc1ccc(S(=O)(=O)N2CCOCC2)cc1NC(=O)c1ccc(OCC(C)C)c(OC)c1, Cc1ccc(SCCC(=O)Nc2cc(C)on2)cc1, Cc1cccc(C)c1NC(=O)C(Cl)C(=O)c1ccccc1 (centres undefined), COc1ccc(-c2csc3nc(-c4ccccc4F)oc(=O)c23)cc1OC, COc1ccc(/C=N\NC(=O)c2sc(N)nc2C)cc1OC, Cc1ccc(C(=O)OCC(=O)NCc2cc(C)c(O)c(C)c2)cc1S(=O)(=O)N1CCCCC1, CCCCCc1c(C)nc(N2CCN(Cc3ccc4c(c3)OCO4)CC2)[nH]c1=O, N#Cc1ccccc1S(=O)(=O)N1CCN(Cc2c(O)ccc3ccccc23)CC1, Cc1csc(NC(=O)CSc2nc(=O)n(CCCN(C)C)c3c2CCC3)n1, CCCCc1ccc(NS(=O)(=O)c2cccc(C(=O)N3CCCN(C)CC3)c2)cc1, CCCCNC(=O)OCCSCCS(=O)(=O)c1ccc(Cl)cc1, O=C(/C=C\c1cn(-c2ccccc2)nc1-c1cccs1)N1CCOCC1, Cn1c(=O)n(Cc2ccco2)c(=N)c2c3c(sc21)CCCC3, COc1cc(/C=N/N2CCN(c3ccccc3)CC2)ccc1OC(C)=O, CCOc1ncccc1C(=O)OCC(=O)c1c[nH]c2ccccc12, Cc1ccc(Nc2nnc(SCC(=O)c3cc4ccccc4o3)s2)cc1C, COc1ccc(C(=O)Nc2ccc(N3CCC(C)CC3)cc2)cc1Br, CCOc1ccc(C(=O)Nc2ccc(S(=O)(=O)Nc3cc(C)on3)cc2)cc1, O=C(CN1CCN(S(=O)(=O)c2cccc(Cl)c2)CC1)N1CCCCC1, CN(Cc1ccccc1)C(=O)CCc1ccccc1, Cc1ccc(Cn2c(C)c3cnn(CC(=O)NCc4ccccn4)c(=O)c3c2C)cc1, CCc1nnc(NC(=O)CCCSc2nc3ccccc3[nH]2)s1, COC(=O)C1=CN(c2ccc(F)c(F)c2)C=C(C(=O)OC)C1c1ccc([N+](=O)[O-])cc1, CN1CCN(c2ccc(NC(=O)c3cc(Cl)c4c(c3)OCCO4)cc2)CC1, COc1ccc(CNC(=O)COC(=O)c2c(C)nn(-c3ccccc3)c2C)cc1OC, COC(=O)c1ccc(N2CCOCC2)c(NC(=O)c2ccc3c(c2)OCCO3)c1, CCCCN1Cc2c(nc3cc(-c4ccccc4)[nH]n3c2=O)C1=O, O=C(CN1C(=O)NC2(CCCCC2)C1=O)N1CCN(C(=O)c2cccs2)CC1, CN(CC(=O)Nc1ccc(F)c(F)c1F)C(=O)Cn1cnc2c1c(=O)n(C)c(=O)n2C, Cn1c(SCC(=O)Nc2ccc(N3CCOCC3)cc2)nnc1C(F)(F)F, COc1ccc(S(=O)(=O)N2CCN(CC(=O)NCC3(N4CCOCC4)CCCCC3)CC2)cc1, CN(CC(=O)NC1CCN(Cc2ccccc2)CC1)S(=O)(=O)c1ccc(Cl)s1, CCOC(=O)c1sc(NC(=O)C2CSC3(C)CCC(=O)N23)nc1C (centres undefined), COc1cccc(C(O)c2nc3ccccc3n2C)c1 (centres undefined), Cc1ccc(CNC(=O)CC(NC(=O)c2ccccc2)c2ccccc2)cc1 (centres undefined), COc1ccc(N2CCN(C(=O)c3ccc4c(Cl)c5c(nc4c3)CCCC5)CC2)cc1, O=C1C=C(c2ccnc3cc(Cl)ccc23)C[C@@H](c2ccc3c(c2)OCO3)C1

Potency, active:
O=C(OCc1ccc(Br)cc1)c1cccc(-c2nnc(-c3ccccc3)o2)c1 3550 nM, Cc1sc(NC(=O)c2ccc3ncsc3c2)c(C(N)=O)c1C 1580 nM, CC(=O)c1sc(N/N=C\c2ccc(C)cc2)nc1C 2000 nM, O=C(Nc1ccc(NC(=O)c2cccs2)cn1)c1ccco1 316 nM, CC(=NCc1ccco1)c1c(C(F)(F)F)[nH]n(-c2nc3ccccc3s2)c1=O 2000 nM, Cc1cc(NC(=O)COc2ccccc2C#N)no1 3550 nM, NS(=O)(=O)c1ccc2nc(NC(=O)C3=COCCO3)sc2c1 1120 nM, CCCc1cc(C(=O)Nc2ccc(Cl)cn2)cs1 447 nM, O=c1c2cc(-c3ccccc3)sc2nc2n1N=C(c1cccs1)CS2 1120 nM, COc1ccc(C2=Nc3cc(C)ccc3OC2)cc1 562 nM, CCOc1ccc(NC(=O)c2ccc(NC(=O)COC(=O)c3ccc(NC(=O)CC#N)cc3)cc2)cc1 2240 nM, Cc1nc(NC(=O)c2ccc3c(c2)OCCO3)ccc1Br 562 nM, CCOC(OCC)c1ccc(/C=C\c2nccc(N)n2)cc1 1780 nM, CC(C)c1ccc(Nc2nnc(SCC(=O)c3nnc(-c4ccccc4)o3)s2)cc1 4470 nM, NS(=O)(=O)c1ccccc1NC(=O)c1c(O)c2ccccc2[nH]c1=O 447 nM, Nc1ccc(N=Nc2ccccc2Cl)c(N)n1 2820 nM, COc1cc(/C=N/O)ccc1OCc1ccc([N+](=O)[O-])cc1 2000 nM, Cc1ccccc1Nc1nc(N)nc(CSc2ccccc2)n1 1410 nM, c1cnc(Nc2nc(-c3ccc4ccccc4c3)cs2)nc1 282 nM, c1ccc(-n2ncc3c2ncn2c(C4CCCCC4)nnc32)cc1 3980 nM, COc1cccc(OCCOc2cccc(/C=N/n3cnnc3)c2)c1 2820 nM

activation, negative = inhibition, inactive:
CCN(CC)CCCNC(=O)COc1ccc2oc3c(c2c1)CCCC3 1.01% [at 1.84 µM]
